# Assay outcomes: PubChem BioAssay, The Scripps Research Institute Molecular Screening Center
# A selection: hits, their analogues and other compounds. The true share with any hit is near 2.9%.
# ADAM17 inh: inhibits human ADAM17; P78536; recombinant ADAM17, EDANS/DABCYL FRET peptide cleavage; inhibition, % at 6.95 µM; 370,000 tested, 0.83% active;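 active means inhibition above the mean of compounds lying between control limits plus 3 SD, set per campaign, cut at about 8.5% in these data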;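 further: 0% = DMSO-only wells as the low control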
# PLC-beta3 inh: PLC-beta3 (human) inhibition, primary screen; Purified PLC-beta3, fluorogenic substrate, fluorescence; Q01970; inhibition, % at 12.2 µM; 370,000 tested, 0.18% active; AID 720704; in the data active means inhibition above about 11%;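 further: 0% = median of compound wells on plate and 100% = full blocker control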
# ADAM10 inh: ADAM10 inhibition, QFRET primary screen | O14672 | recombinant ADAM10, EDANS/DABCYL FRET peptide cleavage, 3 h | inhibition, % at 7 µM | 370,000 tested, 0.62% active;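 active means inhibition above a per-campaign cutoff equal to the mean of compounds falling between control-based bounds plus 3 SD, cut at about 20% in these data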;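 further: 0% = DMSO wells while the 100% control is not disclosed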
# KLK7 zymogen act: activates the human kallikrein-7 zymogen | P49862 | purified proKLK7, EDANS-DABCYL substrate fluorescence; 100% is mature enzyme control, 0% vehicle | activation, % at 7 µM | 370,000 tested, 0.9% active | AID 652039;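 active means activation above the mean of all tested compounds plus 3 SD, computed per campaign excluding outliers beyond control limits, cut at about 13% in these data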
# PLCg1 inh: PLC-gamma1 (human) inhibition, primary screen; P19174; inhibition, % at 12.2 µM; 370,000 tested, 0.84% active; purified PLC-gamma1, fluorogenic substrate, fluorescence; in the data active means inhibition above about 9.5%
# KLK7 act conf: confirmation of human kallikrein-7 zymogen activators; shares compounds with KLK7 zymogen act; purified proKLK7, EDANS-DABCYL substrate fluorescence; scaled: vehicle 0, mature enzyme 100; activation, % at 7 µM; 3,200 tested, 68% active; AID 686949;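 active means activation, as change over the incubation, above the mean of all tested compounds plus 3 SD, cut at about 13% in these data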
# EDANS-DABCYL int: fluorescence interference counter-screen for KLK7 activators; shares compounds with KLK7 zymogen act; EDANS-DABCYL substrate fluorescence interference, no enzyme, 4 h; solvent 0%, active enzyme control 100%; activation, % at 7 µM; 3,200 tested, 80% active; AID 686952;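 active means activation above the all-compound mean plus 3 SD, ignoring values outside control-based bounds, cut at about 4.8% in these data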;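 further: value is the 4 h activation minus the activation read at time zero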
# K7 EDANS ctr: optically interferes with EDANS-DABCYL fluorescence, kallikrein-7 activator counter-screen; shares compounds with KLK7 zymogen act; EDANS-DABCYL peptide fluorescence interference, no enzyme; EC50, µM; 250 tested, 20% active;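 active means compounds that raise the fluorescence signal in this interference counterscreen, with EC50 at or below 10 µM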;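 further: intact quenched peptide substrate alone read at 355 nm excitation and 520 nm emission; signal is fluorescence gain from T0 to T4 after four hours at room temperature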
# * marks the source's active call; other numbers are inactive results; i = inactive; / = no result given.
SMILES,ADAM17 inh,PLC-beta3 inh,ADAM10 inh,KLK7 zymogen act,PLCg1 inh,KLK7 act conf,EDANS-DABCYL int,others
CCCNC(=O)c1c(N)n(-c2cccc(OC)c2)c2nc3ccccc3nc12,-154,-296,-473,-40,-239,/,/,
COCc1cc(C)nc(SCC(=O)Nc2nc(C)cs2)c1C#N,-16,i,-24,76*,-424,140*,136*,
CN(C)CCCNC(=O)C[C@H]1C[C@H](C(=O)N2CCOCC2)[C@@]2(CCC3CCCC3)c3[nH]c4cc(-c5ccco5)ccc4c3CCN2C1=O,-44,-113,-176,68*,-70,51*,51*,
Cc1ccc2nc(N3CCN(CCO)CC3)nc(-c3ccccc3)c2c1,-92,-385,-255,21*,-287,6,4.1*,
CC(C)(C)S(=O)N1Cc2cc(C(=O)NCc3ccc4c(c3)OCO4)nc(-c3cccc(-c4ccncc4)c3)c2[C@H]1CCO (stereo partly drawn),0,-3,-16,1,-4,/,/,
CCN(CC)Cc1c(O)ccc2c(=O)c(Oc3ccccc3OC)coc12,-204,i,i,15*,i,44*,33*,K7 EDANS ctr=8.6*
COc1ccccc1Oc1c(C)oc2c(CN3CCN(CCO)CC3)c(O)ccc2c1=O,i,i,i,116*,i,66*,70*,
O=S1(=O)c2c(cccc2N2CC[C@H](O)C2)OCCCN1C1CC1,-9,1,-10,0,-1,/,/,
COc1ccc(NC(=O)CN2C(=O)c3cccc4cccc2c34)c(OC)c1,-27,-70,-92,304*,-58,59*,67*,
CCOc1ccccc1C1NC(=O)c2ccccc2N1 (stereo not drawn),-404,i,i,13*,-435,13*,12*,
CC(C)C(N)c1csc(NC(=O)Nc2cccc(Cl)c2)n1 (stereo not drawn),-9,2,-12,-1,4,/,/,
CCCC(=O)Oc1ccc2c(C)cc(=O)oc2c1,i,i,i,656*,i,686*,706*,
CCOC(=O)C(Cc1ccccc1)NC(=O)CCc1c(C)nc2ncnn2c1C (stereo not drawn),1,1,8,-1,2,/,/,
COCCCNC(=O)c1nnn2c1nc(N)c1cc(Cl)ccc12,-82,-131,-339,15*,-103,40*,40*,
CCn1c(SCc2ccc(OC)c(F)c2)nc2ccccc2c1=O,1,-8,1,1,-1,/,/,
Cc1occc1C(=O)Nc1ccccc1C(=O)O,-4,-3,-1,-1,-1,/,/,
COc1ccc(C2Nc3ccccc3C(=O)N2NS(C)(=O)=O)c(OC)c1 (stereo not drawn),-253,i,i,69*,-449,11,15*,
CCCN1C(=O)/C(=C/c2ccc(N3CCCC3)c(C)c2)NC1=S,7,-284,19,0,-200,/,/,
COC(=O)C1=C(C)N(Cc2ccccc2C(F)(F)F)C(=NCc2cc(OC)c(OC)c(OC)c2)NC1CCc1ccccc1 (stereo not drawn),-2,-7,-5,-1,-4,/,/,
COC(=O)[C@H](C(C)C)N(CCCc1cn(Cc2ccccc2)nn1)S(=O)(=O)c1ccccc1Br,5,4,10,1,1,/,/,
C[C@H](NC(=O)c1[nH]cnc1C(=O)Nc1ccccc1)C(=O)OC(C)(C)C,1,5,3,0,4,/,/,
Cc1ccccc1N=Nc1ccc(O)c2ncccc12,0,1,6,0,4,/,/,
CC1=C(C(=O)Nc2ccccn2)C(c2cccnc2)n2nnnc2N1 (stereo not drawn),-93,-46,-289,21*,-33,5,5.8*,
COc1ccccc1Oc1c(C)oc2cc(OC(=O)c3ccco3)ccc2c1=O,-440,i,i,131*,i,785*,792*,
Cc1ccc2[nH]c3c(c2c1)SC(C)(C)CC3=O,-37,i,-95,15*,i,13*,16*,
SMILES,ADAM17 inh,PLC-beta3 inh,ADAM10 inh,KLK7 zymogen act,PLCg1 inh,KLK7 act conf,EDANS-DABCYL int,others
CNS(=O)(=O)c1ccc(C(=O)NCC(=O)NCC2COc3ccccc3O2)cc1 (stereo not drawn),-1,-6,-6,0,-5,/,/,
CC(=O)Nc1ccc(-c2cc(C(=O)O)c3ccc(C)cc3n2)cc1,-283,i,i,17*,i,17*,28*,
COCCCn1c(=NC(=O)c2ccncc2)c(C#N)cc2c(=O)n3cccc(C)c3nc21,i,-370,i,15*,-269,30*,47*,
CCN(CC)S(=O)(=O)c1cccc(-c2cn3cccnc3n2)c1,i,i,i,21*,-474,38*,25*,K7 EDANS ctr=>70
COc1ccc(OC)c(/C=C/C(=O)N(C)CC(=O)Nc2ccc(N3CCOCC3)cc2)c1,-117,i,-330,21*,i,19*,15*,K7 EDANS ctr=>70
Cc1cccc(C=Nc2ccccc2C(N)=O)c1,-323,-443,i,13*,-315,28*,22*,K7 EDANS ctr=>69
CC(=O)Nc1cc2c3c(cccc3c1)-c1ccccc1-2,-481,i,i,89*,i,28*,-18,K7 EDANS ctr=9.9*
CC(C)(C)N1Cc2nnn(Cc3ccccc3)c2-c2cc(N3CCCCC3)ccc2S1(=O)=O,-7,-15,-14,-2,-15,/,/,
CCCN1CCN(CCCNC(=O)c2cc3c(s2)-c2c(C)cccc2OC3)CC1,i,i,i,42*,i,63*,71*,
CCOC(=O)[C@]12CCCCC/C=C\1N(CCc1ccc(Cl)cc1)C(=O)[C@H]2CC(=O)N1CCC(c2ccccc2)CC1,1,-2,7,0,-1,/,/,
CC1(C)CC(=O)C(C=Nc2cccnc2/N=C/C2=C(O)CC(C)(C)CC2=O)=C(O)C1,-18,-157,-52,25*,-141,-7,-4,
C[C@]12c3[nH]c4cc(-c5ccco5)ccc4c3CCN1C(=O)[C@@H](CC(=O)NCCN1CCOCC1)C[C@@H]2C(=O)N1CCCCC1,-95,-317,-371,134*,-240,63*,61*,
COC(=O)CC1(C(=O)OC)Nc2cc(Cl)c(Cl)cc2S(=O)(=O)N1O (stereo not drawn),3,-1,3,0,-1,/,/,
CCOC(=O)[C@@]12CN(C(=O)OC(C)(C)C)CC=C1N(Cc1ccc(OC)cc1)C(=O)[C@H]2CC(=O)NCCCN1CCCC1=O,-3,-1,-4,0,-1,/,/,
O=C(CNC(=O)OCc1ccccc1)NC1(C(=O)O)CCCC1,-1,4,-5,-1,1,/,/,
Cc1cc(C)cc(NC(=O)C2COc3ccccc3O2)c1 (stereo not drawn),-2,2,-3,0,-1,/,/,
